Hits are enriched below; roughly 10% of the tested compounds scored in any of these assays.
Pf growth 96h – P. falciparum growth inhibition at 96 hours; 6.9% of 320,000 active; Potency, µM (doses to about 28.7 µM), without a hit: at the highest dose activity change, negative = inhibition, usual class: inhibitors; P. falciparum luciferase reporter growth, 96 h; active = well fitted inhibition curve with a large enough effect; inconclusive = small, poorly fitted or top-dose-only effect, or another doubt; inactive = no such curve, though single readings can be large or run the other way; also: % is scaled to controls: 0 for no effect and ±100 for the full control effect
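Compounds incubated with erythrocytes infected by luciferase-expressing P. falciparum (2% hematocrit, 0.05% parasitemia final) for 96 hours, 37 C in 5% CO2. Growth inhibition scored as decreased luciferase luminescence.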
NS1 inh – influenza NS1 inhibition; 0.4% of 270,000 active; Potency, µM (titrated, usually from 46.1 µM), for inactives: at the highest dose activity, positive = more growth; AID 2326; also: actives are rising curves; nearly all actives have a fitted effect of over 50% in size
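In this qHTS, NS1 from influenza A is expressed in budding yeast, where it slows growth. Cells are switched from glucose to 2% galactose medium (pH 6.0, -URA), treated with compound, and growth recovery is read at OD600.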
SARS PLP yeast – blocks SARS-CoV papain-like protease in a yeast assay | S. cerevisiae expressing SARS-CoV PLpro, growth rescue | Potency, µM (top dose mostly 32.9 µM), inactives show at the highest dose activity, positive = growth rescue, actives largely listed as activators | 0.19% of 330,000 active | AID 485353; also: 0% is about no effect; nearly all actives have a fitted effect of over 55% in size
Pf growth 48h – inhibits P. falciparum growth in the first generation, 48 h | 5.9% of 310,000 active | P. falciparum luciferase growth in erythrocytes, 48 h | Potency, µM (titrated, usually from 28.7 µM), without a hit: at the top dose activity change, negative = inhibition, most hits filed as inhibitors | AID 504832; active = well fitted inhibition curve with a large enough effect; inconclusive = small, poorly fitted or top-dose-only effect, or another doubt; inactive = no such curve, though single readings can be large or run the other way; also: % is scaled to controls: 0 for no effect and ±100 for the full control effect
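In quantitative HTS format, infected erythrocytes bearing luciferase-reporter parasites were treated for a single generation at 37 C. Luminescence after adding detection reagent served as the growth measure.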
* hit, by the source's call; ? = inconclusive; · = no result given; ! = not active in a repeat. Unless noted, calls follow the shape of the full dose curve. Potency is read from the fitted curve at half-maximal effect.

SMILES	Pf growth 96h	NS1 inh	SARS PLP yeast	Pf growth 48h
CCc1nnc(NC(=O)NCN2C(=O)C3C4C=CC(C4)C3C2=O)s1 (stereo not drawn)	?	1.3%	1.5%	3.1%
CCOC(=O)C1CCN(C(=O)COC(=O)CSc2ccccc2C)CC1	·	·	18.9%	·
CCOc1cc(/C=C2\SC(=Nc3ccc(F)cc3)N(c3ccc(F)cc3)C2=O)ccc1OCC(=O)O	?	?	-0.1%	?
COc1cc(OC)cc(C(=O)Nc2ccccc2N2CCOCC2)c1	3.5%	-36.6%	-6.1%	?
CCOc1ccc(S(=O)(=O)N2CCCC(C(=O)NCc3ccco3)C2)cc1 (stereo not drawn)	6.3%	9.1%	2.0%	-6.4%
O=C(NCc1ccc(Cl)cc1)c1nccnc1CO	-9.0%	5.6%	-3.4%	19.9%
C=CC#CC[N+]1(CC#Cc2ccccc2)CCOCC1	4.15µM*	0.2%	-11.7%	5.86µM*
CC(=O)Nc1nn(C)c2nc3cc(C)ccc3cc12	40.2%	-48.8%	-5.3%	6.8%
CC(=O)c1c(C)[nH]c(C(=O)NNC(=O)c2ccc(Br)cc2)c1C	·	·	6.9%	·
CC(=O)C1=C(C)NC(SCC(=O)Nc2nc3ccccc3s2)=C(C#N)C1c1ccc(Cl)cc1 (stereo not drawn)	6.57µM*	?	7.1%	7.38µM*
Brc1cccc(OCCCNC2CCCC2)c1	11.7µM*	21.8%	0.5%	?
Cc1ccccc1NC(=O)c1cccc(N2C(=O)C3C4CC(C(Br)C4Br)C3C2=O)c1 (stereo not drawn)	9.28µM*	17.6%	2.0%	-24.8%
Cc1ccc(Cl)cc1NC(=O)C[n+]1ccc(Cc2ccc([N+](=O)[O-])cc2)cc1	1.85µM*	·	1.8%	?
COc1cc(NC(=O)c2cc(-c3ccco3)on2)c(OC)cc1Cl	25.0%	-13.5%	-1.7%	6.6%
COc1ccc(N(C)S(=O)(=O)c2cccc(C(=O)NC3CCCC3)c2)cc1	?	·	-0.2%	10.4µM*
CC(C)N1CCC(N2CCN(C3CCCC3)CC2CCO)CC1 (stereo not drawn)	13.1µM*	7.9%	-0.1%	-14.3%
COc1ccc(C2/C(=C(/O)c3ccc4c(c3)CC(C)O4)C(=O)C(=O)N2CCN2CCOCC2)cc1 (stereo not drawn)	22.0%	-32.2%	-3.4%	1.0%
Cc1onc(-c2c(F)cccc2Cl)c1C(=O)OCC(=O)c1c(N)n(C)c(=O)n(C)c1=O	?	·	-1.6%	?
COc1ccc(S(=O)(=O)N2CCC(C(=O)NCCc3c[nH]c4ccccc34)CC2)cc1	?	-1.9%	2.0%	?
COc1cc2cc(CN(Cc3cccnc3)C(=O)Nc3ccccc3F)c(=O)[nH]c2cc1OC	22.1%	2.1%	1.3%	7.38µM*
O=C(CSc1nnc(CNC(=O)c2ccccc2)o1)NCc1ccccc1Cl	-27.9%	-16.9%	-5.0%	11.2%
COC(=O)c1ccc(Cn2nc(-c3ccc(C)cc3)ccc2=O)cc1	25.9%	-4.9%	-0.8%	38.5%
O=C(NNC(=O)c1ccccc1F)C1=NN(c2ccccc2)C(=O)CC1	?	-18.9%	5.7%	?
O=C(NNC(=S)Nc1ccccc1Cl)C1CC1	26.3%	3.9%	16.5%	11.4%
O=C(CSc1nc(=O)n(CCCN2CCOCC2)c2c1CCCC2)Nc1ccc(Cl)cc1	?	·	-6.3%	13.1µM*
SMILES	Pf growth 96h	NS1 inh	SARS PLP yeast	Pf growth 48h
OCCN1CCN(CCOc2cccc(Cl)c2)CC1	1.65µM*	-51.6%	-6.5%	21.9%
Cc1cccc(C)c1NC(=O)CN(C)CC(=O)Nc1ccccc1Oc1ccccc1	11.7µM*	·	1.0%	?
N#Cc1ccc(OC(=O)c2ccc(N=C(N)N)cc2)cc1	·	-0.3%	·	·
Cc1ccc(-n2nnnc2SCC(=O)N2CCN(C(=O)c3ccco3)CC2)c(C)c1	6.57µM*	-14.0%	?	-19.2%
CSc1c(C#N)sc(=S)n1-c1ccc(C)cc1	10.4µM*	3.4%	0.3%	?
Cc1noc(C)c1S(=O)(=O)N(C)C[C@H]1Oc2c(NC(=O)C3CCCCC3)cccc2C(=O)N([C@H](C)CO)C[C@@H]1C	·	·	3.5%	·
O=C(Nc1ccc(Oc2nnc(-c3ccccc3)c3ccccc23)cc1)c1ccccc1	-6.8%	16.4%	21.5%	10.4µM*
CC(C)[C@]1(c2ccccc2)ON(c2ccccc2C(F)(F)F)C1=O	4.65µM*	·	2.6%	1.85µM*
CN(c1ccc(C(=O)Nc2ccc(Cl)cn2)cc1)S(=O)(=O)c1ccccc1	-27.2%	-48.3%	-1.6%	-12.9%
O=C(C1CC1)N(CCc1ccccc1)Cc1nc2ccccc2c(=O)[nH]1	14.7µM*	0.6%	-1.6%	-25.2%
CCOc1ccc(C(=O)NCc2cccs2)cc1	0.657µM*	-14.2%	4.6%	17.1%
Clc1ccc(CN2CCCN(Cc3ccc(Cl)cc3)C2c2cc3ccccc3c3ccccc23)cc1	·	-13.6%	·	·
CCC1Oc2ccc(C)cc2N(CC(=O)NCCc2ccc(OC)c(OC)c2)C1=O (stereo not drawn)	·	-18.0%	·	·
O=S(=O)(/N=C(/c1ccccc1)N1CCOCC1)c1ccc(F)cc1	?	3.7%	1.6%	10.2%
CC(C)C(=O)N1CCc2cc(-c3csc(N)n3)ccc21	-12.4%	-40.8%	?	10.4µM*
CCOc1ncccc1C(=O)Nc1ccc(C)c(S(=O)(=O)N2CCCCCC2)c1	?	·	-4.1%	13.1µM*
COc1ccc(CNC2CC(C)N(C)CC2C)cc1OC (stereo not drawn)	-18.1%	1.7%	-1.7%	10.4µM*
Cc1ccc(S(=O)(=O)N2CCN(C(C)C(=O)NCC(C)c3ccccc3)CC2)cc1 (stereo not drawn)	·	·	-0.9%	·
O=c1ccc(S(=O)(=O)N2CCCC2)cn1Cc1ccc(F)cc1	-2.2%	·	4.4%	17.4%
CCOc1ccc(S(=O)(=O)N2CCC(C(=O)NCc3ccco3)CC2)cc1C	1.85µM*	-10.7%	-3.6%	?
CCN(C(=O)COC(=O)c1nc(Cl)ccc1Cl)C1CCS(=O)(=O)C1 (stereo not drawn)	8.7%	·	-1.7%	2.0%
CC(Sc1nnc(-c2ccco2)n1C)C(=O)Nc1nccs1 (stereo not drawn)	5.22µM*	·	5.8%	?
Cc1cc(N/N=C/c2ccc(Cl)cc2Cl)nc(NCc2ccccc2)n1	?	-28.3%	-84.1%	0.329µM*
Cc1csc(NC(=O)CSc2nc3ccccc3c(=O)[nH]2)n1	-4.9%	-3.2%	4.2%	3.9%
CC(=O)N1CCC(N(CCCOC(C)C)S(=O)(=O)c2ccc([N+](=O)[O-])cc2)CC1	?	-2.3%	-2.2%	22.6%
COCC(=O)N1CCC(Oc2ccc(C(=O)NC(C)c3nccs3)cc2)CC1 (stereo not drawn)	48.6%	14.2%	0.9%	13.2%
COc1cccc(N2CCN(C(c3ccccn3)c3nnnn3C(C)(C)C)CC2)c1 (stereo not drawn)	?	-2.8%	-2.2%	?
C[N+](C)(N)Cc1csc(-c2ccc(Cl)cc2)n1	·	-4.5%	·	·
CCOC(=O)c1c(CN(C)C)n(C)c2c(O)c(N=NC(N)=O)c3ccc(Br)cc3c12	4.3%	0.0%	-0.3%	0.415µM*
CCOC(=O)c1c(C)[nH]c(C(C)=NNC(=O)c2cccs2)c1C	·	·	-2.9%	·
